Hits are enriched below; roughly 1.2% of the tested compounds scored in any of these assays.
RGS4-Gao reg = human RGS4-Galphao interaction regulation; P09471; Multiplexed bead flow cytometry, RGS4-Galphao binding; actives lie on both sides; binding response (% of control), % at 10 µM; 0.33% of 220,000 active; AID 1415; in the data active = binding response below about 49% or above about 150%; inactive = in between;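 note: fluorescent Galphao activated with aluminum fluoride binding bead-coupled RGS4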
Target sequence (P09471 whole entry, looked up): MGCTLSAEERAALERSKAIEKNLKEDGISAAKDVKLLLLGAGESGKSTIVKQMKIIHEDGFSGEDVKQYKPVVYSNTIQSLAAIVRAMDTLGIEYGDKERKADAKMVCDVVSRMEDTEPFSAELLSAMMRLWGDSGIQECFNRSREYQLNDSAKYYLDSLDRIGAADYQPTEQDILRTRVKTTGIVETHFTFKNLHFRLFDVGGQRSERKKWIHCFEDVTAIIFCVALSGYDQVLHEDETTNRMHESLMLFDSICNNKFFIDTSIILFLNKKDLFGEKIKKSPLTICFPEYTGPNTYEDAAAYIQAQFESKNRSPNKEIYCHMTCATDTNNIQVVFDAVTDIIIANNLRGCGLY
RGS7-Gao reg = modulates binding of RGS7 to human Galphao | P09471 | Multiplexed bead flow cytometry; actives lie on both sides | binding response (% of control), % at 10 µM | 0.35% of 220,000 active | AID 1439; in the data active = binding response below about 49% or above about 150%; inconclusive = no clear call, values can overlap the other calls; inactive = in between;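 note: fluorescent Galphao held in activated GDP-AlF4 state binding bead-coupled RGS7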
RGS16-Gao HTS = RGS16-Galphao interaction regulator (human). O15492+P09471. bead-based flow cytometry RGS16-Galphao binding, fluorescence; actives lie on both sides. binding response (% of control), % at 10 µM. 0.38% of 220,000 active;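 note: Galphao activated by GDP with aluminum fluoride before binding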
RGS8-Gao reg = modulates binding of RGS8 to human Galphao; response (percent of control binding), % at 10 µM; P09471; multiplexed bead flow cytometry; actives lie on both sides; 0.34% of 220,000 active; in the data active = response below about 60% or above about 140%; inactive = in between;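 note: Galphao activated as the GDP aluminium fluoride complex binding bead-coupled RGS8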
GSH fluor = GSH bead compound fluorescence profile. GSH beads flow cytometry, compound fluorescence 488/530 nm; active compounds read high. fluorescence (KMESF) at 10 µM. 0.25% of 190,000 active; in the data active = fluorescence above about 89;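 note: glutathione beads carrying GST-tagged Bcl family fusion proteins plus one bare bead set; values are compound well signal with DMSO vehicle wells as background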
Avidin bead fluor = avidin bead compound fluorescence profile; Avidin beads, compound fluorescence 488/530 nm, flow cytometry; active compounds read high; fluorescence (KMESF) at 10 µM; 0.38% of 220,000 active; in the data active = fluorescence above about 47
RGS-Gao = regulators of human RGS4-Galphao interaction | 99% of 1,600 active | shares compounds with RGS16-Gao HTS | multiplexed bead flow cytometry, RGS–Galpha-o binding | RGS4–Galpha-o binding response, % at 10 µM;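 note: fluorescently labeled Galpha-o bound to GDP with aluminium fluoride binding biotinylated RGS beads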
Biotin-avidin = counter-screen: compounds disrupting biotin binding to avidin beads; streptavidin beads, fluorescein-biotin binding, flow cytometry; inhibition, % at 10 µM; shares compounds with RGS16-Gao HTS; 1,700 tested, under 10 active;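 active = inhibition above 50%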;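 note: median green fluorescence of gated singlet beads compared with DMSO control wells; 0% = DMSO wells and 100% = complete loss of bead fluorescence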
RGS8-Gao confirm = RGS8-Galphao interaction regulation, single point confirmation; 3% of 1,700 active; bead-based flow cytometry RGS8-Galphao binding, fluorescence; actives lie on both sides; shares compounds with RGS16-Gao HTS; binding response (% of control), % at 10 µM; in the data active = binding response below about 72% or above about 130%; inactive = in between;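 note: Galphao activated as GDP AlF4 complex before binding bead RGS8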
RGS7-Gao single = confirmation of regulators of human RGS7-Galphao interaction. shares compounds with RGS16-Gao HTS. bead-based flow cytometry RGS7-Galphao binding; actives lie on both sides. response (percent of control binding), % at 10 µM. 7.8% of 1,700 active. AID 1837; in the data active = response below about 75% or above about 130%; inactive = in between;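 note: fluorescent Galphao activated with GDP and aluminum fluoride binding bead-coupled RGS7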
RGS16-Gao single = RGS16-Galphao interaction regulation, single point confirmation | 4% of 1,700 active | shares compounds with RGS16-Gao HTS | bead-based flow cytometry, RGS16-Galphao binding; actives lie on both sides | response (% of control binding), % at 10 µM; in the data active = response below about 74% or above about 130%; inactive = in between;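 note: Galphao activated as the GDP aluminium fluoride complex binding bead-coupled RGS16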
RGS4-Gao single = confirmation of regulators of human RGS4-Galphao interaction. 4% of 1,700 active. shares compounds with RGS16-Gao HTS. binding response (% of control), % at 10 µM. RGS4-Galphao binding, multiplexed bead flow cytometry; actives lie on both sides; in the data active = binding response below about 74% or above about 130%; inactive = in between
RGS19-Gao single = RGS19-Galphao interaction regulation, single point confirmation | shares compounds with RGS16-Gao HTS | bead-based flow cytometry RGS19-Galphao binding; actives lie on both sides | response (percent of control binding), % at 10 µM | 5% of 1,700 active | AID 1841; in the data active = response below about 50% or above about 160%; inactive = in between;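 note: 100% = no compound control and 0% = blank background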
Target sequence (P09471 whole entry, looked up): as above
Target sequence (P49795 whole entry, looked up): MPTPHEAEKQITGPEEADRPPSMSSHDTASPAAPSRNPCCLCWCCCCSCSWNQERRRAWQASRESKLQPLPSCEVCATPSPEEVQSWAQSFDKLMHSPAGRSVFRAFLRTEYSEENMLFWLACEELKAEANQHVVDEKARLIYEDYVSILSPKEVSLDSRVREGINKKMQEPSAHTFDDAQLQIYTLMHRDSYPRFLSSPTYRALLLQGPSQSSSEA
* hit, by the source's call; ? = inconclusive; nt = no result given; [ ] = remark or other dose. Unless noted, the rule behind the calls is not given here.

SMILES	RGS4-Gao reg	RGS7-Gao reg	RGS16-Gao HTS	RGS8-Gao reg	GSH fluor	Avidin bead fluor	Biotin-avidin	RGS8-Gao confirm	RGS7-Gao single	RGS16-Gao single	RGS4-Gao single	RGS19-Gao single	others
CCOC(=O)C1(C)NC(c2cccs2)C2C(=O)N(c3ccc(OC)cc3)C(=O)C21 (configuration not stated)	101.1	101.5	106.8	104.8	24	11	nt	nt	nt	nt	nt	nt
CS(=O)(=O)N1CCN(C(=O)c2cccnc2)CC1	87.5	96.7	83.3	96.0	67	7	nt	nt	nt	nt	nt	nt
CCCS(=O)(=O)N1CCN(C(=O)c2cccnc2)CC1	56.5	47.7*	72.9	68.0	14	6	nt	nt	nt	nt	nt	nt	RGS-Gao=56.5*
CCCn1nnc(NC(=O)c2cc3ccccc3o2)n1	100.0	101.4	101.8	100.2	26	13	nt	nt	nt	nt	nt	nt
Cc1ccc(-n2c(C)n[nH]c2=S)cc1C	102.0	103.0	106.7	102.6	9	11	nt	nt	nt	nt	nt	nt
COc1ccc(NC(=O)Cn2c(=O)n(-c3ccccc3)c(=O)c3oc4ccccc4c32)c(OC)c1	106.1	108.5	232.5*[activator]	126.0	4	15	1.4	94.2	87.0	89.8	89.4	95.7	RGS-Gao=106.1*
Cc1ccc(NC(=O)c2ccc3c(c2)C(=O)N(CC2CCCO2)C3=O)cc1C (configuration not stated)	100.1	102.8	109.0	103.2	9	7	nt	nt	nt	nt	nt	nt
O=C(Nc1ccccc1[N+](=O)[O-])C1(c2ccccc2)CCOCC1	141.1	333.5*[activator]	110.3	97.4	23	202*	2.0	97.8	91.3	95.0	96.1	89.3	RGS-Gao=141.1*
CCN1CCN(Cc2cc(=O)oc3ccc(Cl)cc23)CC1	108.3	106.6	245.2	143.7*[activator]	26	10	2.3	101.5	103.5	101.9	98.0	106.6	RGS-Gao=108.3*
Cc1ccc(NCc2n[nH]c(=S)n2Cc2ccccc2)cc1Cl	110.9	166.9*[activator]	102.7	97.6	11	65*	0.9	101.4	110.0	99.7	102.1	106.0	RGS-Gao=110.9*
CCCCNC(=O)c1onc(CSc2ccc(C(C)C)cc2)c1C(=O)O	102.9	101.5	138.6	106.6	28	10	nt	nt	nt	nt	nt	nt
CCCOC(=O)c1ccc(NC(=O)COC)cc1	102.6	104.5	105.9	102.8	12	10	nt	nt	nt	nt	nt	nt
Cc1ccc(-n2ncc3c(NNC(=O)c4cccs4)ncnc32)cc1	103	102	102	109	16	12	nt	nt	nt	nt	nt	nt
O=C(Nc1cccc(C(F)(F)F)c1)Oc1ccc(Cl)c2cccnc12	26.2*	?	30.7	54.6*	nt	0	0.2	100.5	99.9	98.3	99.5	96.0
Cc1ccc(C)n1-c1ccc(C(=O)O)cc1	65.5	39.3*	72.8	60.9	12	11	0.4	95.8	92.0	98.0	97.8	101.7	RGS-Gao=65.5*
O=C(COc1ccc(Cl)cc1)NCc1nnc(SCC(=O)Nc2ccc(F)cc2F)o1	103.8	99.3	100.6	99.9	20	6	nt	nt	nt	nt	nt	nt
CCCc1cc(C(=O)N2CCN(C(c3ccccc3)c3ccccc3)CC2)no1	98.7	97.0	101.0	102.3	18	7	nt	nt	nt	nt	nt	nt
CC1=CC(C)(C)N(C(=O)CNC2CCCC2)c2cc(C)ccc21	101.8	104.9	110.7	105.8	13	11	nt	nt	nt	nt	nt	nt
Cc1cc(=S)cc(C)n1CCO	100.0	104.0	-0.4	53.4*	24	0	0.4	95.1	98.9	99.0	97.4	96.8	RGS-Gao=100.0*
CC(C(=O)c1ccc(-c2ccccc2)cc1)[n+]1cccc(NC(=O)c2ccccc2)c1 (configuration not stated)	nt	nt	nt	nt	nt	nt	2.6	105.8	110.6	101.8	108.1	84.4
Cc1ccc(-c2nnc(Nc3ccc4c(c3)nc(C)n4C)c3ccccc23)cc1	97.6	97.2	99.8	99.9	12	32	nt	nt	nt	nt	nt	nt
CCN(CC)c1ccc(N=Cc2ccc([N+](=O)[O-])o2)cc1	69.2	55.9	19.9*	71.5	8	2	-1.0	93.2	76.4	91.0	84.8	86.5	RGS-Gao=69.2*
O=C(NN1CCN(Cc2ccccc2Cl)CC1)c1ccc(Br)cc1	100.0	?	100.2	102.3	11	13	nt	nt	nt	nt	nt	nt
CCn1c(SCC(=O)N2CCCC(C)C2)nnc1-c1ccc(S(=O)(=O)N2CCN(C)CC2)cc1 (configuration not stated)	nt	nt	nt	nt	40	nt	0.1	99.4	96.8	95.9	98.1	99.8
CC(=O)C12C3C4C(C5C1C3C5(Br)C41OCCO1)C21OCCO1 (configuration not stated)	92.9	89.9	22.5*	86.5	8	7	-2.0	112.4	117.1	112.2	112.6	99.0	RGS-Gao=92.9*
C/C(=N\Nc1ccc([N+](=O)[O-])cc1[N+](=O)[O-])C(C)C(C)C (configuration not stated)	97.5	97.0	93.5	100.8	12	4	nt	nt	nt	nt	nt	nt
COc1ccc(Oc2ccc(-c3ccn[nH]3)cc2)cc1	86.7	?	94.5	97.6	nt	5	nt	nt	nt	nt	nt	nt
Cc1c(C(=O)NCc2ccc3c(c2)OCO3)oc2ccccc12	92.5	88.5	22.2*	69.8	59	4	-0.6	106.5	104.7	111.0	103.8	118.2	RGS-Gao=92.5*

Bioassay records from PubChem.
